An excerpt weighted towards active compounds, which were near 2.2% of everything screened.
M1 PAM parental – nonselective activator or artifact in parental CHO-K1 calcium assay; ATP EC20, Fluo-8 calcium fluorescence; 0% at ATP EC20, 100% at ATP max; activation, % at 3 µM; 0.02% of 360,000 active;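 active means activation above the run cutoff, the mean activation of all test compounds plus 3 SD, cut at about 40% in these data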;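 further: peak over basal fluorescence ratio in a 140 s read after ATP addition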
TMEM16A act – activates or potentiates the mouse TMEM16A chloride channel | HEK293 TMEM16A/YFP-H148Q/I152L, iodide quench fluorescence; active compounds read low | 0.3% of 340,000 active | AID 623877 | Q8BHY3 | B-score at 10 µM;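 active means fluorescence-ratio B-score plate-corrected deviation score at least 3 library SD below zero, with starting fluorescence score within 5 deviations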;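 further: channel opened by trigger with iodide after compound preincubation; score built on the fluorescence ratio of max minus min over baseline; more negative score means more quench and so TMEM16A activation or potentiation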
CHO-K1 Ca ag – counter-screen for M1 agonists: effect in parental CHO-K1 cells; Fluo-8 calcium fluorescence; scaled to maximal ATP response, vehicle zero; activation, % at 3 µM; 0.48% of 360,000 active; AID 602248; in the data active means activation above about 15%;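 further: untransfected CHO-K1 host cells lacking M1 receptor as counterscreen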
TMEM16A inh – mouse TMEM16A channel inhibition, primary screen. HEK293 TMEM16A/YFP iodide influx fluorescence, ionomycin. normalized B-score (activity score, 25-100; higher = stronger inhibition) at 10 µM. 1.2% of 310,000 active;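 active means ratio plate-corrected score three or more library SD toward inhibition, starting fluorescence score within five deviations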;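 further: score derived from kinetic fluorescence span divided by baseline fluorescence per well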
NTR1 agonist – NTR1 (human) agonism | activation, % at 20 µM | NTR1-U2OS beta-arrestin-GFP spot imaging, agonist mode | 0.17% of 330,000 active | AID 493036 | P30989;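 active means activation at or above 40% of the spot to cytoplasm intensity ratio, with at least 20 cells analyzed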;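 further: 0% = DMSO without peptide and 100% = 100 nM NTR1 peptide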
CHO-K1 Ca antag – M1 antagonist counterscreen hit in parental CHO-K1 cells; ATP-induced calcium, Fluo-8 fluorescence; inhibition, % at 3 µM; 0.6% of 360,000 active;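 active means inhibition above a per-plate cutoff, the plate's mean sample inhibition plus 3 SD, cut at about 24% in these data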;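 further: 0% = DMSO plus EC80 ATP and 100% = DMSO alone without ATP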
The depositor's hits bear a star; i = inactive; nt = no result given; ! = not active in a repeat.

SMILES	M1 PAM parental	TMEM16A act	CHO-K1 Ca ag	TMEM16A inh	NTR1 agonist	CHO-K1 Ca antag
COc1cc(OC)c(NC(=O)c2cc3ccccc3cc2O)cc1Cl	-23	i	0	nt	nt	13
CCCn1c(=O)c(C(=O)NCc2ccncc2)c(O)c2ccccc21	1	i	-1	i	2	29*
Cc1ccc(S(=O)(=O)N2C[C@H]3C(=O)C[C@@H](c4ccccc4)N(S(=O)(=O)c4ccccc4)[C@H]3C[C@H]2c2ccccc2)cc1	-2	nt	0	nt	nt	11
O=C(Cc1cn(Cc2cccc(Cl)c2)c2ccccc12)N1CCCCCC1	21	i	2	25*	24	-15
N#Cc1c(N2CCOCC2)nc(-c2ccco2)c2c1CCCC2	-7	i	1	i	5	25*
COC(=O)CSc1nnc(-c2ccc(NS(=O)(=O)c3ccccc3)cc2)o1	24	i	3	25*	3	-9
COc1cccc(-n2cc(CN(C)Cc3nc(Cc4cccc(F)c4)no3)cn2)c1	-12	i	2	i	-1	-10
O=C(O)CN1C(=O)/C(=C\c2ccc(OC(=O)c3ccco3)cc2)SC1=S	-9	-5.9*	0	i	-1	4
COc1ccc(CNC(=O)c2cccc3c(-c4cccnc4)coc23)cc1OC	-8	nt	15*	nt	nt	28*
O=[N+]([O-])c1cccc(NC(=S)NCCc2ccccc2)c1	-10	i	12	100*	-2	31*
CS/C(=N\S(=O)(=O)c1cccs1)NC(=O)CSc1nc2ccccc2s1	15	i	0	100*	1	-6
CCOC(=O)CCCN(c1[nH]c(C)c(C)c1C#N)S(=O)(=O)c1ccc(C)cc1	12	nt	0	nt	nt	-7
CCOC(=O)c1cnc(-n2nc(C)cc2C)nc1NC1CCCCC1	16	i	3	100*	18	5
CCc1nc2c(OCc3ccc(C#N)cc3)cccn2c1N(C)C(=O)c1ccc(C)cc1	-9	nt	0	nt	nt	-5
Cn1c(=O)[nH]c(=O)c2c1nc(NCc1ccccc1)n2CCCc1ccccc1	-10	i	-1	i	0	26*
Cc1cccc(Nc2nc(N)nc(N)c2N=O)c1	1	i	29*	nt	nt	-1
CCOc1ccc(-c2cnc(NCc3cccc4ccccc34)n2CCOC)cc1	2	i	10	100*	6	9
O=c1[nH]cnc2c1C1(CCCC1)Cc1ccccc1-2	5	i	2	i	3	44*
CC(C)NC(=O)C1(C)CCN1C(=O)c1cccn1C (stereo not given)	8	nt	1	nt	nt	3
Cc1ccc(S(=O)(=O)Nc2cc(C(F)(F)F)ccc2N2CCOCC2)c(C)c1	17	-14*	0	i	7	-3
C/C=C(/C)C(=O)O[C@@H]1[C@H](OC(=O)C=C(C)C)c2c(ccc3ccc(=O)oc23)OC1(C)C	2	i	0	i	16	-13
COc1ccc(-c2csc(NC(=O)c3ccccc3NS(=O)(=O)c3ccc(F)c(F)c3)n2)cc1	-14	i	15*	100*	15	23
Cc1ccc(OCC(=O)NNC(=O)C2CSC3(C)CCC(=O)N23)cc1C (stereo not given)	5	i	3	nt	0	2
Cc1[nH][nH]c(=O)c1C=NCc1cccnc1	20	i	1	i	-2	4
O=C(CCCCn1ccc(=O)[nH]c1=O)Nc1ccc(O)c(C(=O)O)c1	7	i	1	nt	nt	-13
SMILES	M1 PAM parental	TMEM16A act	CHO-K1 Ca ag	TMEM16A inh	NTR1 agonist	CHO-K1 Ca antag
CC(=O)N1CCN(C(=O)OC2CC3CC2[C@H]2CCCCN2C3=O)CC1 (stereo not given in full)	7	nt	1	nt	nt	-17
CCC(C)(C)NC(=O)c1ccc2c(c1)OCCO2	4	-27*	0	i	0	-9
CCC[C@H]1NC(=O)[C@H](C)N(C)C(=O)C(C)(C)C(=O)C(C)NC(=O)[C@H](Cc2ccc(OC)cc2)N(C)C(=O)[C@H](C(C)C)N(C)C(=O)CNC(=O)[C@H](CC(C)C)N(C)C(=O)CNC(=O)[C@H]([C@@H](C)CC)OC(=O)[C@H]1C (stereo not given in full)	nt	nt	nt	nt	1	nt
CCN(CC)S(=O)(=O)c1cc([N+](=O)[O-])ccc1NNC(=O)Nc1ccc(Cl)c(Cl)c1	12	i	4	25*	5	16
CCCCn1c(O)c2n(c1=O)Cc1ccccc1N=C2c1ccc(C)cc1	8	nt	0	nt	nt	-17
Cc1cscc(C)c1=S	0	nt	0	nt	nt	-2
CCN(CC)S(=O)(=O)c1ccc(C(=O)Nc2cc(C)cc(C)c2)cc1	18	i	0	i	-7	-19
OCCN1CCN(CC(O)COc2ccc(C34CC5CC(CC(C5)C3)C4)cc2)CC1 (stereo not given)	18	i	1	i	18	-2
COc1ccccc1Cc1c(-c2ccco2)nc2ccc(C)cn12	8	nt	1	nt	nt	-5
COc1ccc(-c2nc3c4ccccc4ccn3c2Cc2ccsc2)cc1OC	-11	nt	0	nt	nt	24*
Cc1cc(C)nc(NS(=O)(=O)c2ccc(NC(=O)C3(c4ccc([N+](=O)[O-])cc4)CCCC3)cc2)n1	29	i	13	i	2	-1
CCC(=O)c1ccc(OCC(=O)OCC(=O)Nc2cccc(S(=O)(=O)N3CCCC3)c2)cc1	4	i	6	nt	1	-15
CS(=O)(=O)N1CCc2cc(S(=O)(=O)Nc3ccc4oc5c(c4c3)CCCC5)ccc21	-8	i	3	25*	20	9
CC1(C)CC[C@]2(C(=O)n3ccnc3)CC[C@]3(C)[C@H](C(=O)C=C4[C@@]5(C)C=C(C#N)C(=O)C(C)(C)[C@@H]5CC[C@]43C)[C@@H]2C1	-14	-15*	0	nt	nt	-10
COc1ccc(-n2nc(C(=O)NCc3ccco3)c3c4ccccc4n(C)c3c2=O)cc1Cl	19	i	0	i	-2	-1
CC(=O)Nc1cccc(NC(=O)CN2c3cccc4cccc(c34)S2(=O)=O)c1	4	i	2	nt	-2	-9
C[C@]1(CO)CCC[C@@]2(C)C1CC[C@@H](CO)[C@@H]2CCc1ccoc1 (stereo not given in full)	-4	nt	14	i	3	30*
Cc1ccc(C)c(/C=N/NC(=S)NCCc2ccccc2)c1	8	i	0	100*	26	-10
Cc1cccc(NC(=S)NCC(C)CSc2ccc(Cl)cc2)c1 (stereo not given)	7	i	9	25*	32	4
O=C(NC1CCCCC1)C(c1ccco1)N(C(=O)C(F)(F)F)C1CC1 (stereo not given)	19	-5.9*	0	i	1	-20
COc1ccc(-c2cccc(CCC(=O)N3CCN(c4cc(C)ccc4C)CC3)c2)cc1	19	nt	2	nt	3	-11
O=C(c1cccc(C(F)(F)F)c1)C1CCCN(Cc2ccc(OCCO)cc2)C1 (stereo not given)	0	i	23*	i	2	7
NS(=O)(=O)c1ccc(NC(=S)Nc2ccc(C(=O)N3CCCCC3)cc2)cc1	17	i	16*	i	0	10
COc1cc(NC(=O)C2(C)CCCN2C(=O)C(C)C)cc(OC)c1OC (stereo not given)	6	nt	0	nt	nt	0

Compound activity: PubChem BioAssay, several laboratories
